Drawing on PubChem BioAssay (NCI), this text covers growth for 8 compounds.

Structures are written as SMILES. About 83,000 compounds went through this panel and 20% of them were active in at least one assay; those are over-represented in the sample as a whole.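 Step 1: grow cells in 96-well plates. Step 2: add test compound at a single concentration. Step 3: incubate 48 h. Step 4: record percent growth.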 Unmarked numbers belong to inactive results. Calls of active or inactive are those of the source. The calls were made as follows: active = growth percent below 10; inactive = the rest.

Holding throughout (assay): NCI-60 one-dose screen, 48 h (100 = growth as untreated, 0 = no growth, -100 = all killed)
In one assay the test system is HCT-15 colon. The note with it: 10 µM unless noted.
The subject of the next assay is HT29 colon. The note with it: 10 µM unless noted.
The next assay concerns SNB-75 CNS. To be noted: 10 µM unless noted.
A further assay relates to SNB-19 CNS. The note with it: 10 µM unless noted.
For another assay, the system named is U251 CNS. To be noted: 10 µM unless noted.
A further assay has as its system PC-3 prostate. The note with it: 10 µM unless noted.
In the next assay the test system is SK-MEL-5 melanoma. The note with it: 10 µM unless noted.
In another assay the test system is UACC-62 melanoma. To be noted: 10 µM unless noted.
The test system of a further assay is LOX IMVI melanoma. The note with it: 10 µM unless noted.
In a further assay the test system is SK-MEL-28 melanoma. The note with it: 10 µM unless noted.
For the next assay, the system named is SK-MEL-2 melanoma. To be noted: 10 µM unless noted.
Another assay deals with EKVX NSCLC. To be noted: 10 µM unless noted.
The test system of another assay is UO-31 renal. To be noted: 10 µM unless noted.
For the next assay, the system named is TK-10 renal. The note with it: 10 µM unless noted.
Another assay deals with ACHN renal. To be noted: 10 µM unless noted.
In a further assay the test system is CAKI-1 renal. To be noted: 10 µM.
The next assay relates to A498 renal. To be noted: 10 µM unless noted.
The next assay has as its system CCRF-CEM leukemia. The note with it: 10 µM unless noted.
A further assay deals with MOLT-4 leukemia. The note with it: 10 µM unless noted.
A further assay relates to SN12C renal. The note with it: 10 µM unless noted.

Turning to `O=S(=O)(Nc1ccc(C2CC2)cc1)c1ccc(-c2cnc(C3CC3)o2)cc1`, the growth with HCT-15 colon is 39.9%; in the assay with HT29 colon, 38.4%; in the assay with SNB-75 CNS it was 53.8%; in the assay on SNB-19 CNS, 73.7%; in the assay on U251 CNS it was 68.7%; in the assay with PC-3 prostate, 63.1%. In addition, the growth with SK-MEL-5 melanoma is 74.7%; in the assay on UACC-62 melanoma it was 48.5%; in the assay with LOX IMVI melanoma it was 55.7%; in the assay with SK-MEL-28 melanoma it was 73.2%; with SK-MEL-2 melanoma, 64.8%; with EKVX NSCLC, 78.4%. The growth in the assay on UO-31 renal was 71.3%; in the assay on TK-10 renal, 101%; in the assay with ACHN renal, 87.6%; with CAKI-1 renal it was 27.5%; in the assay with A498 renal, 60%; with CCRF-CEM leukemia, 57.9%. Further, the growth with MOLT-4 leukemia was 41.3%.

In the case of `Cc1ccc(NC(=O)c2ccc(CN3CCN(C)CC3)c(I)c2)cc1Oc1ccc(-c2[nH]nc3ncnc(N)c23)cc1`, the growth is -54.1% (active) with HCT-15 colon; -71.1% (active) in the assay with HT29 colon; 100% with SNB-75 CNS; 96.5% with SNB-19 CNS; -59.8% (active) in the assay on U251 CNS; 75.2% with PC-3 prostate. For the same compound, the growth was 62.6% with SK-MEL-5 melanoma; 85% in the assay on UACC-62 melanoma; -86.5% (active) in the assay with LOX IMVI melanoma; -84.6% (active) with SK-MEL-28 melanoma; 86.4% in the assay on SK-MEL-2 melanoma; 100% in the assay on EKVX NSCLC. Besides, the growth in the assay with SN12C renal is 90%; in the assay on UO-31 renal, 75.8%; in the assay with ACHN renal, 76.9%; in the assay on CAKI-1 renal, 89.9%; with A498 renal, 103%; in the assay on CCRF-CEM leukemia, 3.41% (active). In addition, the growth with MOLT-4 leukemia is 11.3%.

`CC(=O)Nc1ccc(NC(=O)Nc2cccc(-c3nc(-c4ccc(NC(=O)c5cccnc5)cc4Cl)no3)c2)cc1C(F)(F)F`: the growth is 25.7% in the assay on HCT-15 colon; -41% (active) with HT29 colon; -64.1% (active) with SNB-75 CNS; -12.2% (active) in the assay with SNB-19 CNS; -56.1% (active) in the assay on U251 CNS; -61.4% (active) in the assay with PC-3 prostate. The growth in the assay on SK-MEL-5 melanoma is -88.2% (active); with UACC-62 melanoma it was -81.6% (active); in the assay with LOX IMVI melanoma, -91.9% (active); in the assay on SK-MEL-28 melanoma, -81.8% (active); with SK-MEL-2 melanoma it was -68.5% (active); with EKVX NSCLC, -39% (active). For the same compound, the growth was -65% (active) in the assay with SN12C renal; 52.9% in the assay with UO-31 renal; 34.2% in the assay with ACHN renal; -68.9% (active) with CAKI-1 renal; -64.8% (active) with A498 renal; -14.5% (active) in the assay on CCRF-CEM leukemia. Further, in the assay on MOLT-4 leukemia, the growth was -30.8% (active).

Regarding `CC1(C)CC[C@]2(C(=O)O)CC[C@]3(C)C(=CCC4[C@@]5(C)C[C@@H](O)[C@@H]6OC(c7ccccc7O)OC[C@@]6(C)C5CC[C@]43C)C2C1` (stereo partly drawn), the growth is 29.8% in the assay on HCT-15 colon; 44.1% in the assay with HT29 colon; 72.6% in the assay on SNB-75 CNS; 59.2% with SNB-19 CNS; 28.6% in the assay with U251 CNS; 62.9% with PC-3 prostate. The growth in the assay on SK-MEL-5 melanoma is 63.4%; in the assay on UACC-62 melanoma it was 82.4%; with LOX IMVI melanoma it was 27%; in the assay on SK-MEL-28 melanoma, 84.7%; in the assay with SK-MEL-2 melanoma, 85.7%; with EKVX NSCLC it was 39.9%. Moreover, the growth with SN12C renal is 60.1%; with UO-31 renal, 54.8%; in the assay with TK-10 renal, 52.2%; with CAKI-1 renal it was 73.5%; in the assay on CCRF-CEM leukemia, 46.8%; with MOLT-4 leukemia it was 39.2%.

On to `O=S(=O)(Nc1ccc(-n2cnc3cc(-c4ccc(O)cc4)ccc32)cc1)C1CC1`, for which the growth was 85.1% with HCT-15 colon; 98.9% with HT29 colon; 51.3% in the assay with SNB-75 CNS; 83.6% in the assay on SNB-19 CNS; 74.6% with U251 CNS; 83.4% with PC-3 prostate. For the same compound, the growth was 88% in the assay with SK-MEL-5 melanoma; 73.8% in the assay on UACC-62 melanoma; 116% in the assay on LOX IMVI melanoma; 94.2% in the assay with SK-MEL-28 melanoma; 95% in the assay on SK-MEL-2 melanoma; 101% in the assay on EKVX NSCLC. Moreover, the growth in the assay on UO-31 renal was 55.6%; with TK-10 renal it was 111%; with ACHN renal, 78.1%; with CAKI-1 renal, 66.3%; in the assay with A498 renal, 66%; in the assay on CCRF-CEM leukemia, 79.4%. For the same compound, the growth in the assay with MOLT-4 leukemia is 72%.

Consider `COc1ccc(CCN2C(=O)/C(=C/c3nc(CO)cs3)SC2=S)cc1`, for which the growth in the assay on HCT-15 colon is 51.2%; in the assay with HT29 colon, 103%; with SNB-75 CNS it was 73.1%; in the assay with SNB-19 CNS it was 91.7%; in the assay on U251 CNS it was 91.9%; with PC-3 prostate it was 74%. Besides, the growth is 98.1% with SK-MEL-5 melanoma; 79.7% in the assay on UACC-62 melanoma; 30.8% in the assay on LOX IMVI melanoma; 97.2% with SK-MEL-28 melanoma; 96.9% in the assay with SK-MEL-2 melanoma; 95.2% in the assay with EKVX NSCLC. Also, the growth was 83.6% in the assay with SN12C renal; 34% in the assay with UO-31 renal; 61.6% in the assay with TK-10 renal; 63.4% with CAKI-1 renal; 87.5% in the assay with MOLT-4 leukemia.

On to `CC(C)C(=O)Nc1ccc(-c2nc(-c3cccc(O)c3)c(-c3ccnc(Br)c3)[nH]2)cc1`, for which the growth with HCT-15 colon is 65.6%; in the assay on HT29 colon, 41%; in the assay with SNB-75 CNS, 4.68% (active); in the assay with SNB-19 CNS it was 47%; in the assay on U251 CNS it was 42.5%; with PC-3 prostate it was 29.7%. The growth was 42.7% in the assay on SK-MEL-5 melanoma; 31.8% in the assay on UACC-62 melanoma; 38.4% with LOX IMVI melanoma; 50.3% with SK-MEL-28 melanoma; 44.1% with SK-MEL-2 melanoma; 80.6% with EKVX NSCLC. For the same compound, the growth in the assay with SN12C renal is 63.5%; in the assay with UO-31 renal it was 24%; in the assay with TK-10 renal, 81.1%; in the assay on CAKI-1 renal, 45.1%; in the assay on A498 renal, 37.4%; in the assay with CCRF-CEM leukemia, 17.3%. The growth in the assay on MOLT-4 leukemia is 9.54% (active).

As for `CN(C)C(=O)C1=NC(CO)C(=O)N(c2ccc(Cl)cc2)N1` (stereo not drawn), the growth is 102% with HCT-15 colon; 102% with HT29 colon; 105% in the assay on SNB-75 CNS; 102% with SNB-19 CNS; 101% with U251 CNS; 90.8% with PC-3 prostate. For the same compound, the growth is 102% in the assay with SK-MEL-5 melanoma; 96.6% with UACC-62 melanoma; 95.3% in the assay on LOX IMVI melanoma; 107% with SK-MEL-28 melanoma; 99% with SK-MEL-2 melanoma; 99.5% in the assay with EKVX NSCLC. Also, the growth in the assay with UO-31 renal was 82.5%; in the assay with TK-10 renal it was 91.1%; in the assay with ACHN renal, 101%; in the assay on CAKI-1 renal it was 92%; in the assay on CCRF-CEM leukemia, 104%; with MOLT-4 leukemia, 103%.
